According to PubChem BioAssay AID1159580 (chemical genetic matrix, 2015):
Out of some 5,500 compounds screened, about 2,000 (36%) were called active. Not shown: some 18% with an inconclusive outcome. Rule as the data show it: active = normalized growth mostly below about 0.91 (no sharp cut-off); inconclusive = no clear call, values can overlap the other calls; inactive = mostly above about 0.92. This is one part of the list. Where a SMILES comes first, the peptide text is derived from it. Side-chain parts run from the residue outwards. [ ]: non-standard residue; d: D form. The star is where a group is joined. X1 = CCC(C)C(N)C1=NC(C(=O)*)CS1; Orn = NCCC[CH](N)C(=O)O

Experiment: chemical genetic growth profiling, strain panel (AID 1159580);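 also: tested at 20 µM; growth read once vehicle control cultures reached saturation at 30 °C; 1 = growth at the plate median or of vehicle wells; lower values mean less growth of the strain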
Settings: growth OD

Measured: normalized growth

CCC(C)C(N)C1=NC(C(=O)NC(CC(C)C)C(=O)NC(CCC(=O)O)C(=O)NC(C(=O)NCCCCC2NC(=O)C(CC(N)=O)NC(=O)C(CC(=O)O)NC(=O)C(Cc3cnc[nH]3)NC(=O)C(Cc3ccccc3)NC(=O)C(C(C)CC)NC(=O)C(CCCN)NC2=O)C(C)CC)CS1 (stereo not drawn) (cyclo(DNK([Ile-Glu-Leu-X1])[Orn]IFH); configuration not given here)
inactive: S. cerevisiae deletion strains, locus YJR075W, strain HOC1, stronger effect = lower value 0.986 | S. cerevisiae deletion strains, locus YKL009W, strain mrt4, stronger effect = lower value 0.974 | S. cerevisiae deletion strains, locus YKL068W, stronger effect = lower value 0.995 | S. cerevisiae deletion strains, locus YKL085W, strain MDH1 (second series), stronger effect = lower value 0.966 | S. cerevisiae deletion strains, locus YKL085W, strain MDH1, stronger effect = lower value 0.966 | S. cerevisiae deletion strains, locus YKL160W, strain elf1, stronger effect = lower value 1.02 | S. cerevisiae deletion strains, locus YKL190W, strain CNB1, stronger effect = lower value 0.996 | S. cerevisiae deletion strains, locus YKR001C, strain vps1, stronger effect = lower value 1.01 | S. cerevisiae deletion strains, locus YKR026C, strain gcn3, stronger effect = lower value 1.05 | S. cerevisiae deletion strains, locus YKR091W, strain srl3, stronger effect = lower value 0.973 | S. cerevisiae deletion strains, locus YLL001W, strain dnm1, stronger effect = lower value 1.04 | S. cerevisiae deletion strains, locus YLL026W, stronger effect = lower value 1.01 | S. cerevisiae deletion strains, locus YLL041C, strain sdh2, stronger effect = lower value 1.01 | S. cerevisiae deletion strains, locus YLR027C, strain aat2, stronger effect = lower value 1.01 | S. cerevisiae deletion strains, locus YLR039C, strain RIC1, stronger effect = lower value 1.06 | S. cerevisiae deletion strains, locus YLR058C, strain SHM2, stronger effect = lower value 0.994 | S. cerevisiae deletion strains, locus YLR102C, strain apc9, stronger effect = lower value 1.01 | S. cerevisiae deletion strains, locus YLR113W, strain HOG1, stronger effect = lower value 1.05 | S. cerevisiae deletion strains, locus YLR221C, strain rsa3, stronger effect = lower value 1.01 | S. cerevisiae deletion strains, locus YLR258W, strain gsy2, stronger effect = lower value 0.993 | S. cerevisiae deletion strains, locus YLR262C, strain YPT6 (second series), stronger effect = lower value 1.01 | S. cerevisiae deletion strains, locus YLR262C, strain YPT6, stronger effect = lower value 1.02 | S. cerevisiae deletion strains, locus YLR268W, strain sec22, stronger effect = lower value 1.02 | S. cerevisiae deletion strains, locus YLR320W, strain mms22, stronger effect = lower value 0.982 | S. cerevisiae deletion strains, locus YLR330W, strain CHS5, stronger effect = lower value 1.01 | S. cerevisiae deletion strains, locus YLR342W, strain FKS1 (second series), stronger effect = lower value 1.03 | S. cerevisiae deletion strains, locus YLR342W, strain FKS1, stronger effect = lower value 1.02 | S. cerevisiae deletion strains, locus YLR357W, strain rsc2, stronger effect = lower value 1.07 | S. cerevisiae deletion strains, locus YLR370C, strain arc18, stronger effect = lower value 0.999 | S. cerevisiae deletion strains, locus YLR371W, strain rom2, stronger effect = lower value 1.02 | S. cerevisiae deletion strains, locus YLR384C, strain iki3, stronger effect = lower value 0.993 | S. cerevisiae deletion strains, locus YLR418C, strain cdc73, stronger effect = lower value 0.989 | S. cerevisiae deletion strains, locus YML016C, strain PPZ1, stronger effect = lower value 0.992 | S. cerevisiae deletion strains, locus YML032C, strain rad52, stronger effect = lower value 0.967 | S. cerevisiae deletion strains, locus YML120C, strain ndi1, stronger effect = lower value 0.994 | S. cerevisiae deletion strains, locus YML124C, strain tub3, stronger effect = lower value 0.981 | S. cerevisiae deletion strains, locus YMR058W, strain fet3, stronger effect = lower value 1.02 | S. cerevisiae deletion strains, locus YMR078C, strain ctf18, stronger effect = lower value 0.988 | S. cerevisiae deletion strains, locus YMR125W, strain sto1, stronger effect = lower value 1.02 | S. cerevisiae deletion strains, locus YMR129W, stronger effect = lower value 0.997 | S. cerevisiae deletion strains, locus YMR205C, strain PFK2, stronger effect = lower value 0.998 | S. cerevisiae deletion strains, locus YMR223W, strain ubp8, stronger effect = lower value 1 | S. cerevisiae deletion strains, locus YMR231W, strain pep5, stronger effect = lower value 0.996 | S. cerevisiae deletion strains, locus YMR263W, strain SAP30, stronger effect = lower value 1.01 | S. cerevisiae deletion strains, locus YMR307W, strain GAS1, stronger effect = lower value 0.955 | S. cerevisiae deletion strains, locus YNL067W, strain RPL9B, stronger effect = lower value 1 | S. cerevisiae deletion strains, locus YNL071W, strain lat1, stronger effect = lower value 1 | S. cerevisiae deletion strains, locus YNL128W, strain TEP1, stronger effect = lower value 0.999 | S. cerevisiae deletion strains, locus YNL153C, strain GIM3, stronger effect = lower value 0.992 | S. cerevisiae deletion strains, locus YNL183C, strain NPR1, stronger effect = lower value 0.975 | S. cerevisiae deletion strains, locus YNL209W, strain ssb2, stronger effect = lower value 0.991 | S. cerevisiae deletion strains, locus YNL233W, strain BNI4, stronger effect = lower value 1.01 | S. cerevisiae deletion strains, locus YNL248C, strain rpa49, stronger effect = lower value 0.998 | S. cerevisiae deletion strains, locus YNL250W, strain rad50, stronger effect = lower value 1.01 | S. cerevisiae deletion strains, locus YNL271C, strain bni1, stronger effect = lower value 1.01 | S. cerevisiae deletion strains, locus YNL298W, strain CLA4, stronger effect = lower value 0.966 | S. cerevisiae deletion strains, locus YNL307C, strain MCK1, stronger effect = lower value 1 | S. cerevisiae deletion strains, locus YNL322C, strain KRE1 (second series), stronger effect = lower value 0.994 | S. cerevisiae deletion strains, locus YNR049C, strain mso1, stronger effect = lower value 0.995 | S. cerevisiae deletion strains, locus YNR052C, strain pop2, stronger effect = lower value 0.992 | S. cerevisiae deletion strains, locus YOL006C, strain TOP1, stronger effect = lower value 0.996 | S. cerevisiae deletion strains, locus YOL012C, strain htz1 1.9 | S. cerevisiae deletion strains, locus YOL147C, strain pex11, stronger effect = lower value 0.994 | S. cerevisiae deletion strains, locus YOR001W, strain rrp6, stronger effect = lower value 1.01 | S. cerevisiae deletion strains, locus YOR061W, strain CKA2, stronger effect = lower value 1.01 | S. cerevisiae deletion strains, locus YOR069W, strain VPS5, stronger effect = lower value 1 | S. cerevisiae deletion strains, locus YOR070C, strain gyp1, stronger effect = lower value 1.01 | S. cerevisiae deletion strains, locus YOR080W, strain dia2, stronger effect = lower value 1 | S. cerevisiae deletion strains, locus YOR083W, strain WHI5, stronger effect = lower value 1.04 | S. cerevisiae deletion strains, locus YOR106W, strain vam3, stronger effect = lower value 1.02 | S. cerevisiae deletion strains, locus YOR136W, strain idh2, stronger effect = lower value 1.01 | S. cerevisiae deletion strains, locus YOR144C, strain elg1, stronger effect = lower value 0.999 | S. cerevisiae deletion strains, locus YOR184W, strain ser1, stronger effect = lower value 1.01 | S. cerevisiae deletion strains, locus YOR231W, strain MKK1, stronger effect = lower value 1.03 | S. cerevisiae deletion strains, locus YOR265W, strain rbl2, stronger effect = lower value 1.01 | S. cerevisiae deletion strains, locus YOR270C, strain vph1, stronger effect = lower value 1 | S. cerevisiae deletion strains, locus YOR290C, strain snf2, stronger effect = lower value 0.963 | S. cerevisiae deletion strains, locus YOR316C, strain cot1, stronger effect = lower value 1 | S. cerevisiae deletion strains, locus YPL051W, strain arl3, stronger effect = lower value 1.04 | S. cerevisiae deletion strains, locus YPL078C, strain atp4, stronger effect = lower value 1.02 | S. cerevisiae deletion strains, locus YPL106C, strain sse1, stronger effect = lower value 0.976 | S. cerevisiae deletion strains, locus YPL240C, strain hsp82, stronger effect = lower value 1 | S. cerevisiae deletion strains, locus YPL256C, strain CLN2, stronger effect = lower value 1.02 | S. cerevisiae deletion strains, locus YPR119W, strain clb2, stronger effect = lower value 0.993 | S. cerevisiae deletion strains, locus YPR141C, strain kar3, stronger effect = lower value 0.994 | S. cerevisiae deletion strains, locus YPR163C, strain tif3, stronger effect = lower value 0.995 | S. cerevisiae deletion strains, locus YPR167C, strain met16, stronger effect = lower value 0.993 | S. cerevisiae deletion strains, strain wtn01, stronger effect = lower value 1.03 | S. cerevisiae strains, strain wild type, stronger effect = lower value 0.992
